High-throughput results as filed in PubChem BioAssay.
FLuc modulator: qHTS profiling assay for firefly luciferase inhibitor/activator using purifed enzyme and Km concentrations of substrates (counterscreen for miR-21 project) | Luciferin 4-monooxygenase (Photinus pyralis), P08659 | purified FLuc, Km substrates, luminescence inhibition | Potency, µM (highest dose often 57.5 µM), for inactives: top-dose activity change, negative = inhibition, most hits filed as inhibitors | 360,000 tested, 6.9% active | AID 588342, 2011;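 further: plate controls were vehicle for no effect and reference inhibitor for full effect; nearly all actives have a fitted effect of over 55% in size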
Target sequence (P08659 whole entry, looked up): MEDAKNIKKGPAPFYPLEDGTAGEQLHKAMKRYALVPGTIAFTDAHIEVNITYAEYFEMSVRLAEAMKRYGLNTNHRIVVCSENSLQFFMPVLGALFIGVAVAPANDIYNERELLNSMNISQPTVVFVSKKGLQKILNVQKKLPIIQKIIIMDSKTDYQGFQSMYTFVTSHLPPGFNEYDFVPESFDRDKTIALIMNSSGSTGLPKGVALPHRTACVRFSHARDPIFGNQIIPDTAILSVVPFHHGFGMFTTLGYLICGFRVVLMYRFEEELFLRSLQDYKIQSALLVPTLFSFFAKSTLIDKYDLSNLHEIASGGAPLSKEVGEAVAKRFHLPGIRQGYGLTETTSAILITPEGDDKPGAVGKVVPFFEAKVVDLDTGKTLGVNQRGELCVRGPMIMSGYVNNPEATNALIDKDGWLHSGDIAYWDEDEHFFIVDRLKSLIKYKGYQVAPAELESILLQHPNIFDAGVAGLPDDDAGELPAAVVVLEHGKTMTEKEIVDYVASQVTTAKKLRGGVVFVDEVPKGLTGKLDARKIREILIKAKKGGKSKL
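Purified P. pyralis luciferase (10nM final) with 10uM D-luciferin and 10uM ATP (Km levels) in 50mM Tris acetate pH 7.5, 10mM Mg acetate, 0.01% Tween-20, 0.05% BSA; qHTS 6-point titration, ~60 µM downward; luminescence read.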
Rab9 prom act: qHTS Assay for Rab9 Promoter Activators; Potency, µM (series often up to 9.22 µM), without a hit: at the highest dose activation, negative = inhibition, hits mostly activators; 320,000 tested, 2.8% active; Huh7 Rab9 promoter-luciferase reporter, luminescence, 24 h; further: % of control where 0% means no effect; nearly all actives have a fitted effect of over 60% in size
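Quantitative HTS format; Huh7 Rab9-luciferase reporter cells (1500/well) receive compound 2 h post-plating, incubate 24 h at 37 °C, then get luciferase reagent for 10 min before luminescence reading.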
ELG1 DNA repair: qHTS screen for small molecules that inhibit ELG1-dependent DNA repair in human embryonic kidney (HEK293T) cells expressing luciferase-tagged ELG1 | Potency, µM (series often up to 46.1 µM), without a hit: at the highest dose activity change, negative = inhibition, usual class: inhibitors | 330,000 tested, 2.3% active | HEK293T ELG1-luciferase reporter, luminescence, 16 h; DNA damage induced by 5-fluorouridine; further: on the % scale 0 is the no-effect control and ±100 the full control effect; nearly all actives have a fitted effect of over 55% in size
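In this reporter screen, reduction of luminescence relative to DMSO vehicle indicated activity. Compounds and 5-fluorouridine were added together to 2,000 cells per well, incubated for 16 hr at 37 °C, then developed with ONE-Glo.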
SMN2 splice up: qHTS Assay for Enhancers of SMN2 Splice Variant Expression | HEK293 SMN2-luciferase splicing reporter, luminescence, 30-36 h | AID 1458, 2008 | 210,000 tested, 2.8% active | Potency, µM (series often up to 46.1 µM), for inactives: at the highest dose activity change, positive = activation, usual class: activators; further: % of control where 0% means no effect; nearly all actives have a fitted effect of over 55% in size
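HEK293 cells carry an SMN2 […]–luciferase reporter in which exon 7 inclusion puts luciferase in frame. Cells were plated 10-12 h before compound addition, then incubated 30-36 h at 37C. ONE-Glo luminescence was read; sodium butyrate at 4.5 mM final served as control.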
ELG1 genotoxic: qHTS screen for small molecules that induce genotoxicity in human embryonic kidney (HEK293T) cells expressing luciferase-tagged ELG1 | Potency, µM (series often up to 46 µM), without a hit: top-dose activity change, positive = activation, actives largely listed as activators | HEK293T ELG1-luciferase reporter, luminescence, 16 h | 330,000 tested, 1.3% active | AID 504466, 2011; further: % of control where 0% means no effect; nearly all actives have a fitted effect of over 60% in size
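ELG1-luciferase HEK293T cells, 2,000/well; compound pinned in; 16 hr, 37 °C, 5% CO2; ONE-Glo, 30 min RT; luminescence on CCD imager.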
NPC1 prom act: qHTS Assay for NPC1 Promoter Activators. AID 485313, 2010. Huh7 NPC1 promoter luciferase reporter, 24 h. Potency, µM (doses to about 9.22 µM), without a hit: top-dose activation, usual class: activators. 320,000 tested, 2.4% active; further: % of control where 0% means no effect; nearly all actives have a fitted effect of over 60% in size
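Huh7 reporter cells (NPC1 promoter driving luciferase) are dosed with compound for 24 h at 37 °C, 5% CO2; luciferase detection reagent is then added and luminescence measured after 10 min at ambient temperature.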
An asterisk follows results filed as active; ? = inconclusive; · = not tested or not shown; [ ] = dose if it differs, or a comment. Sampled rows, rich in hits. Any-hit rate of the full collection: about 9.4%. The call rests on the fitted dose curve; in most records, active means well fitted curve in the direction sought with a large enough effect; inconclusive means small, poorly fitted or top-dose-only effect, or another doubt; inactive means no such curve, though single readings can be large; an effect the other way counts as inactive or inconclusive. Potency means the concentration at half of the fitted maximal effect.

SMILES	FLuc modulator	Rab9 prom act	ELG1 DNA repair	SMN2 splice up	ELG1 genotoxic	NPC1 prom act
COc1ccc(-c2nc3cc(NC(=O)c4ccc(C)cc4)ccc3o2)cc1Cl	-6.7%	·	·	-2.8%	·	·
O=C(N1CCCC1)N1CCN(c2ncnc3c(-c4ccc(Cl)cc4)nsc23)CC1	16.9µM*	10.6%	?	?	?	22.3%
COc1cccc2sc(Nc3nc4ccc(NC(C)=O)cc4s3)nc12	?	-0.1%	?	-14.1%	-12.6%	6.8%
Cn1c(=O)n(-c2ccc(Br)cc2F)c(=O)c2sc3ccccc3c21	1.3%	·	·	-13.2%	·	·
CC(=O)c1cc(O)c2ccccc2c1O	?	-1.2%	?	·	13.2%	4.9%
O=C(NC1=NCCS1)c1cc(-c2ccccc2)nn1-c1ccccc1	0.7%	6.5%	-2.8%	-18.1%	-1.0%	11.6%
CC(C)Oc1cccc(C(=O)Nc2ccc(-c3nc4cc(Cl)cc(Cl)c4o3)cc2)c1	-5.1%	·	·	-1.9%	·	·
Fc1ccc(SCCc2ccccn2)cc1	16.9µM*	?	?	·	?	21.7%
COc1ccc(CCNc2ncnc3c2c(-c2ccccc2)cn3-c2cccc(Cl)c2)cc1OC	-0.4%	·	·	·	·	·
O=C(Nc1ccccc1)c1ccc(C(=O)Nc2ccccc2)nc1	-11.9%	2µM*	?	7.3%	?	?
CCN(CC)c1ccc(-c2nc3cnccn3c2NC2CCCC2)cc1	10.7µM*	-3.2%	-1.7%	-18.3%	-1.3%	14.6%
Nc1ccc(-c2nc3c(Cl)c(N)ccc3[nH]2)cc1	12µM*	?	?	?	16.6%	?
NC(=O)c1ccccc1NC(=O)c1ccccc1Cl	-16.6%	2.3%	14.5%	·	5.4%	1.7%
C[C@H](CO)N1C[C@H](C)[C@@H](CN(C)S(=O)(=O)c2ccccc2)Oc2ccc(NC(=O)C3CC3)cc2C1=O	·	·	18.3µM*	·	-5.4%	·
O=C(COC(=O)c1ccc2c(c1)OCO2)Nc1ccccc1OC(F)F	·	·	-12.2%	·	-0.1%	·
Cc1cccc(CNC(=O)c2cccc(NC(=O)N3CCSc4ncccc43)c2)c1	-12.4%	·	·	·	·	·
CS(=O)(=O)c1ccccc1-c1nc(-c2cccc(Cl)c2)no1	?	?	-8.0%	-12.8%	7.2%	-0.3%
COc1ccc(OC)c(-c2cc(C(=O)N3CCOCC3)no2)c1	-3.7%	-3.6%	?	·	0.0%	0.5%
O=C(/C=C/c1ccco1)Nc1ccccn1	6.75µM*	?	?	8.91µM*	8.2µM*	?
CC(C)Cc1cc(C(=O)Nc2cc(Cl)ccc2Cl)no1	?	20.5%	5.8%	5.6%	29.8%	16.3%
COc1cccc(-c2cc3nc4c(c(N5CCC6(CC5)OCCO6)n3n2)CCC4)c1	26.9µM*	-0.6%	?	-7.6%	-7.9%	-8.0%
S=C(NCCc1ccccc1)NN=C1CCCCCC1	16.9µM*	?	?	12.6µM*	?	?
COc1ccc(CNC(=O)COC(=O)CC2CC3CCC2C3)cc1OC (centres undefined)	2.1%	-2.3%	6.4%	-7.7%	0.2%	-3.0%
S=c1[nH]c(-c2ccccc2)cn1/N=C/c1ccc(Br)cc1	?	?	-16.2%	·	-8.6%	15.5%
O=C(CSc1nc2ccccc2[nH]1)NCc1ccc(F)cc1	-4.2%	-0.5%	-9.7%	12.0%	-2.2%	2.1%
SMILES	FLuc modulator	Rab9 prom act	ELG1 DNA repair	SMN2 splice up	ELG1 genotoxic	NPC1 prom act
COC(=O)C(C)Oc1ccc(-c2nccc(-c3ccc(F)cc3)n2)cc1 (centres undefined)	15.1µM*	0.0%	18.2%	·	3.6%	7.4%
Cn1nc(C(=O)NCc2ccc(F)cc2)c2ccccc2c1=O	10.1%	-6.4%	?	17.8µM*	3.8%	-4.0%
COc1ccccc1/C=N/OC(=O)c1ccc(C)cc1	1.9µM*	-1.1%	11.0%	·	3.8%	-6.6%
O=C(Nc1ccc(F)cc1F)C1CCCN(c2ncnc3c2nc2n3CCCCC2)C1 (centres undefined)	4.7%	-2.2%	-24.2%	·	-6.1%	-2.7%
COc1ccccc1NC(=O)COC(=O)CC(C)(C)CC1=NS(=O)(=O)c2ccccc2N1	0.3%	-8.8%	?	·	-11.8%	0.9%
Nc1[nH]n(-c2ccccc2)c(=O)c1N=Nc1ccc2c(c1)OCCO2	0.601µM*	0.501µM*	?	2.24µM*	?	2µM*
N#Cc1ccc(CSc2nc3c(c(=O)[nH]2)CCC3)cc1	-1.7%	·	·	·	·	·
O=C(O)c1ccc(N=NN2CCCCCC2)cc1	10.7µM*	0.316µM*	?	4.47µM*	7.2%	?
CCCCOc1ccc(C(=O)N(Cc2ccc(N(C)C)cc2)Cc2ccco2)cc1	-14.4%	·	·	13.0%	·	·
Cc1cccc(NC(=O)c2ccc(S(=O)(=O)N3CCC(C)CC3)cc2)n1	-3.8%	-8.2%	?	·	-17.7%	-5.8%
C(=C\c1nnc(-c2cccs2)o1)/c1ccccc1	5.36µM*	2.51µM*	?	?	?	2.51µM*
Cc1ccc(-c2c(C(=O)N3CCN(c4cc(Cl)ccc4C)CC3)oc(=O)c3ccccc23)cc1	2.8%	·	·	0.2%	·	·
CC(C)(C)n1ncc2c(=O)n(CC(=O)c3ccccc3)cnc21	23.9µM*	4.47µM*	?	12.6µM*	15.1%	?
CC(=O)c1ccc(N2C(=O)Nc3ccccc3S2(=O)=O)cc1	-8.0%	·	·	·	·	·
CCc1ccc(NC(=O)N2CC(C)Oc3ccc(C)cc32)cc1 (centres undefined)	-10.4%	·	·	·	·	·
CCCCNC(=O)C1CCN(S(=O)(=O)c2c(C)noc2/C=C\c2ccc(OC)cc2)CC1	1.0%	-1.6%	-0.9%	0.1%	9.7%	-1.9%
COCCN(C(=O)COC(=O)/C=C/c1ccc2ccccc2n1)c1c(N)n(Cc2ccccc2)c(=O)[nH]c1=O	?	1.7%	11.6µM*	·	-3.2%	-3.9%
Cn1c(O)c(N=Nc2ccccc2[N+](=O)[O-])c2ccccc21	?	?	?	·	?	3.55µM*
CC(=O)c1ccc(N2CCN(C(=S)Nc3ccc(Oc4ccccc4)cc3)CC2)cc1	-4.0%	-22.8%	5.8µM*	-56.3%	-8.1%	-30.5%
N#Cc1c(Oc2ccc3ccccc3c2)sc(C(=O)c2ccccc2)c1N	3.3%	0.3%	11.6µM*	-64.9%	-6.8%	-7.8%
Cc1ccc(/C=C(\C#N)C(=O)NCc2ccco2)o1	-14.5%	18.0%	?	-7.6%	?	6.5%
COc1ccc(N2CCN(Cc3nc(N)nc(Nc4ccc(C)c(Cl)c4)n3)CC2)cc1	-8.6%	-12.2%	13µM*	12.8%	-19.3%	-11.8%
Clc1ccc2oc(-c3ccccn3)nc2c1	-20.7%[2.3 µM]	3.16µM*	?	15.8µM*	?	2.51µM*
